# Shown are actives, neighbours in structure and some others; about 3.2% of the full set was active somewhere.
# BRCT inh green: inhibitors of human BRCA1 BRCT-phosphoprotein interaction (green fluorophore); AID 875; BRCA1 BRCT-phosphopeptide binding, green fluorescence polarization; 0.05% of 75,000 active; Potency, µM (highest dose often 76.9 µM), without a hit: at the top dose activity change, negative = inhibition, hits mostly inhibitors; P38398;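 further: potency means the concentration at half of the fitted maximal effect; plate controls were peptide without protein for full effect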
#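 Compounds were incubated for 12 min at room temperature with a complex of 100 nM fluorescein-tagged pBACH1 decapeptide and 250 nM His-tagged BRCT protein. Buffer was phosphate pH 7.3 with EDTA, DTT and Tween 20. Disruption of binding lowers the polarization signal.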
# HEK293 cAMP ctrl: parental HEK293 cAMP activation (counter-screen). parental HEK293 CNG cAMP sensor, membrane potential fluorescence. 2.5% of 73,000 active. AID 938. Potency, µM (highest dose often 57.1 µM), for the others: at the highest dose activation, usual class: activators; further: potency means the concentration at half of the fitted maximal effect; % of control where 0% means no effect; nearly all actives have a fitted effect of over 55% in size
#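 Parental HEK 293 cells stably expressing a cAMP-gated CNG channel were loaded with membrane potential dye containing 100 uM RO 20-1724 for 60 min. Compound added for 30 min; depolarization read as fluorescence intensity at 590 nm.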
# YjeE inh: YjeE (TsaE) inhibition, E. coli. purified YjeE enzyme, qHTS inhibition assay. 0.05% of 71,000 active. Potency, µM
#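 Fluorescence polarization of a BODIPY Texas Red–ADP probe (2 uM) bound to purified YjeE (10 uM) was read after 15 min room-temperature incubation with compounds. Loss of polarization marks inhibitors; ADP serves as titrated control.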
# TSHR agonist: agonists of human thyroid stimulating hormone receptor; P16473; HEK293-CNG-TSHR cells (CNG channel as cAMP sensor), membrane potential dye, cAMP; Potency, µM (titrated, usually from 57.1 µM), for inactives: at the top dose activation, actives largely listed as activators; 0.48% of 73,000 active; active means well fitted activation curve with a large enough effect in the main read-out, with a control signal flat, not every such curve was filed as active; inconclusive means small, poorly fitted or top-dose-only effect, or a change in a side signal; inactive means no such curve, though single readings can be large or run the other way; % of control where 0% means no effect;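 further: the control signal comes from parental cells without the receptor; potency means the concentration at half of the fitted maximal effect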
#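 HEK 293 cells stably expressing TSHR and a cAMP-gated CNG channel; parental CNG-only cells as counterscreen. Cells preloaded 60 min with membrane potential dye plus 100 uM RO 20-1724, then compound 30 min; fluorescence read at 590 nm.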
# BRCT PPI red: inhibitors of human BRCA1 BRCT-phosphoprotein interaction (red fluorophore). P38398. BRCT-phosphopeptide binding, red fluorescence polarization. Potency, µM (doses to about 76.9 µM), for inactives: top-dose activity change, negative = inhibition, usual class: inhibitors. 0.03% of 75,000 active; further: on the % scale 0 is the no-effect control and ±100 the full control effect
#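 Rhodamine-labelled pBACH1 10-mer (100 nM) bound to BRCT domain (100 nM) at pH 7.3; compounds incubated 12 min room temperature, polarization read. Free peptide defines full inhibition; unlabelled decapeptide titrated as control.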
# Pol III holo inh: blocks replication by bacterial DNA polymerase III holoenzyme; 0.25% of 71,000 active; AID 603; reconstituted DNA polymerase III holoenzyme replication, biochemical; Potency, µM (highest dose often 57.1 µM), without a hit: at the highest dose activity change, negative = inhibition; further: potency means the concentration at half of the fitted maximal effect; on the % scale 0 is the no-effect control and ±100 the full control effect
#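 Reconstituted *E. coli* holoenzyme (0.35 nM Pol III, 1 nM beta, 154 nM SSB, 2 nM primase) was preincubated with compound for 15 min at RT. Synthesis on 1.4 nM ssM13Gori ran 35 min, then was stopped with PicoGreen/EDTA and read as dsDNA fluorescence.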
# Active calls of the source: *; i = inactive; ? = inconclusive; . = no result given; [ ] = dose if it differs, or a comment. Unless noted, the call rests on the fitted dose curve; in most records, active means well fitted curve in the direction sought with a large enough effect; inconclusive means small, poorly fitted or top-dose-only effect, or another doubt; inactive means no such curve, though single readings can be large; an effect the other way counts as inactive or inconclusive.
SMILES,BRCT inh green,HEK293 cAMP ctrl,YjeE inh,TSHR agonist,BRCT PPI red,Pol III holo inh
O=S(=O)(Nc1nccs1)c1ccc(NS(=O)(=O)c2cccs2)cc1,-4%,2%,i,-3%,0%,-10%
Cc1ccccc1Cn1c(-c2cncs2)nc2ccccc21,-2%,32µM*,i,?,0%,-7%
CCC(=O)Nc1nnc(CSCc2ccccc2)s1,-3%,0%,i,-3%,0%,-4%
COc1cccc(-c2ccc3ncnc(N(C)Cc4ccco4)c3c2)c1,-3%,16µM*,i,?,0%,-7%
O=C(c1cc(-c2cccs2)on1)N1CCN(c2ccccc2)CC1,7%,17%,i,14%,-1%,1%
CC(CCC(=O)O)(c1cc(Br)c(O)c(Br)c1)c1cc(Br)c(O)c(Br)c1,-2%[15.4 µM],1.3µM*,i,?,0%[15.4 µM],-12%[11.4 µM]
CCCn1c(SCC(=O)Nc2nc3c(s2)CCCC3)nc2c1c(=O)n(C)c(=O)n2C,0%,16µM*,i,?,-2%,-1%
Cc1noc(C)c1CSc1nnc(-c2ccccc2)n1Cc1ccco1,-1%,16µM*,i,?,0%,-6%
Cc1ccnc(N2CCC(C(=O)Nc3ccc(Oc4ccccc4)cc3)CC2)n1,-1%,8%,i,-2%,-2%,0%
CCCCn1nc(CC(=O)O)c2ccccc2c1=O,-1%,11%,i,5%,0%,1%
Cc1cc(C)c2[nH]c(=O)c(CN(Cc3ccco3)C(=O)C3CCCO3)cc2c1 (configuration not stated),2%,28%,i,17%,-5%,-6%
C[C@H]1CC(C)(C)C[C@@](OCCN2CCCCC2)(c2ccccc2)C1,-1%[15.4 µM],5µM*,i,?,-1%[15.4 µM],-8%[11.4 µM]
Cn1ncc(C#N)c1/N=C/N(Cc1ccccc1)Cc1ccccc1,2%,16µM*,i,?,-1%,-3%
C=CCn1c(SCC(=O)c2cccs2)nc2sc(CC)cc2c1=O,-1%,16µM*,i,?,1%,1%
O=C(CSc1nc2c(cnn2-c2ccc(F)cc2)c(=O)[nH]1)N1CCCc2ccccc21,1%,25µM*,i,?,-1%,-7%
COc1cccc(Cn2c(-c3nonc3N)nc3ccccc32)c1,4%,25µM*,i,?,-2%,-3%
CCOC(=O)c1nnn(-c2nonc2N)c1COc1ccccc1,1%,13µM*,i,?,-3%,-8%
CC(C)Cc1nc2oc3c(N4CCN(CCO)CC4)ncnc3c2c2c1CCCC2,5%,16µM*,i,?,-1%,1%
Cc1ccc2c(CC(=O)NCc3ccco3)coc2c1C,1%,23%,i,20µM*,1%,-6%
CC1CCc2sc3ncn4nc(C(=O)NCc5ccco5)nc4c3c2C1 (configuration not stated),0%,?,i,?,0%,1%
Cc1cc(C)c2c(CN3CCN(Cc4ccc5c(c4)OCO5)CC3)cc(=O)oc2c1C,-1%,5%,i,-10%,1%,-2%
Cc1ccc(Cn2c(-c3nonc3N)nc3ccccc32)cc1,-1%,32µM*,i,?,0%,-5%
CCN1C(=O)C2(Nc3ccccc3-c3nc4ccccc4n32)c2cc(OC)ccc21 (configuration not stated),-2%,7.9µM*,i,?,0%,2%

# Screening results from PubChem.
